# Assay results reported in PubChem BioAssay (NCATS).
# Values joined by “and” are separate entries in the source; they are usually repeats but may differ in a detail not shown here. Equal values may be shown once. Inconclusive results are not listed. A call without a number means that no potency is given here. Values without a mark were called inactive. Active and inactive are the calls of the source. Calls follow the shape of the dose curve; as a rule, active = well fitted curve in the direction sought with a large enough effect; inconclusive = small, poorly fitted or top-dose-only effect, or another doubt; inactive = no such curve, though single readings can be large; an effect the other way counts as inactive or inconclusive.
# Experiments:
# [1] = system: Zika virus NS2B-NS3 protease (unlinked); test: Optimization of GU AMC qHTS for Zika virus inhibitors: Unlinked NS2B-NS3 protease assay (AID 1347151); also: nearly all actives have a fitted effect of over 80% in size; also: potency is read from the fitted curve at half-maximal effect; as to activity change, negative = inhibition: series mostly up to about 52 µM
# Method in brief: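 Fluorescence read-out (340 nm ex / 450 nm em) of AMC peptide cleavage, taken immediately and after 15 min at room temperature (~20% conversion). Enzyme was the unlinked NS2B–NS3 complex at 25 nM in Tris pH 8.0 buffer.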
# [2] = system: Zika virus NS2B-NS3 protease; test: Primary screen GU AMC qHTS for Zika virus inhibitors (AID 1347154); also: nearly all actives have a fitted effect of over 70% in size; also: potency is read from the fitted curve at half-maximal effect
# Method in brief: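 Unlinked Zika NS2B hydrophilic domain/NS3 protease domain noncovalent complex (25 nM final) in 10 mM Tris-HCl pH 8.0, 0.01% Tween 20, with AMC peptide substrate. Fluorescence (ex 340, em 450 nm) change over 15 min, room temperature; percent inhibition fitted to 4-parameter Hill equation.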
# Furin (Homo sapiens) = Furin (Homo sapiens) (UniProt P09958); test: Furin counterscreen qHTS for Zika virus inhibitors (AID 1347149); also: nearly all actives have a fitted effect of over 70% in size; also: potency is read from the fitted curve at half-maximal effect;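 as to activity change, negative = inhibition: purified recombinant full-length human furin enzyme at 5 nM; fluorescence gain from furin cutting a BOC-RVRR-AMC peptide substrate over 15 min; top concentration of the series differs between compounds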
# Method in brief: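 Fluorogenic cleavage of BOC-RVRR-AMC (2 microM final, Km ~15 µM) was monitored (ex 340, em 450 nm) at 37C after 15 min RT preincubation of 5 nM furin with compounds in HEPES pH 7.0 buffer with CaCl2 and Triton X-100. Percent inhibition was fitted to a 4-parameter Hill curve.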
# [3] = system: Zika virus NS2B-NS3 protease (linked construct); test: Confirmatory screen NINDS AMC qHTS for Zika virus inhibitors (AID 1347152); also: nearly all actives have a fitted effect of over 70% in size; also: potency is read from the fitted curve at half-maximal effect;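 as to activity change, negative = inhibition: AMC fluorescence gain from cleaved Bz-Nle-KRR-AMC substrate over 15 min; top concentration of the series differs between compounds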
# Method in brief: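 Linked NS2B-NS3 1 nM, Tris pH 8.0/0.01% Tween 20; cpd 15 min RT dark; + Nle-KRR-AMC 10 µM (Km 18.3 µM); read 0 and 15 min, 340/450 nm; %inh vs controls, 4-param Hill.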
# [4] = Confirmatory screen NINDS Rhodamine qHTS for Zika virus inhibitors (AID 1347161); also: nearly all actives have a fitted effect of over 60% in size; also: potency is read from the fitted curve at half-maximal effect;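 as to activity change, negative = inhibition: purified Zika NS2B-NS3 protease with linked NS2B cofactor domain and Rhodamine110 peptide substrate; series mostly up to about 110 µM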
# Method in brief: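 qHTS dose-response: 25 nM linked protease, pH 8.0 Tris/Tween buffer, cpd titration, 15 min RT preinc, 1.5 microM Rhod110 peptide, 15 min reaction (~15% conversion), Ex480/Em540; 4-parameter Hill fit.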
# [5] = system: Zika virus NS2B-NS3 protease (unlinked complex); test: Primary screen GU Rhodamine qHTS for Zika virus inhibitors: Unlinked NS2B-NS3 protease assay (AID 1347159); also: nearly all actives have a fitted effect of over 60% in size
# Text: Avindra Nath, Ph.D., National Institute of Neurological Disorders and Stroke (NINDS), Bethesda, MD
# Radhakrishnan Padmanabhan, Ph.D., Georgetown University (GU), Washington D.C.
# Zika Virus causes congenital defects, including microcephaly and is associated with Guillain-Barre syndrome, eningoencephalitis and myelitis in infected adult. […] Using a target-based approach, we hope to establish a screening paradigm to uncover novel, cell-active NS2B-NS3 protease (Zika Virus) specific inhibitors from NCATS' collection of small molecules using qHTS.
# Four assay panel was created to identify potential Zika Virus inhibitors. Namely, (1) GU unlinked NS2B-NS3 AMC tagged protease qHTS, (2) GU unlinked NS2B-NS3 Rhodamine tagged protease qHTS, (3) NINDS linked NS2B-NS3 AMC tagged protease qHTS, (4) NINDS linked NS2B-NS3 Rhodamine tagged protease qHTS. Active compounds were re-acquired and re-screened to confirm inhibition. Inhibitors were further screened against various confirmatory and counterscreens in dose response format.
# Early Translation Branch (ETB)
# National Center for Advancing Translational Sciences (NCATS), Rockville, MD
# National Institute of Health (NIH), Bethesda, Maryland
# Padmanabhan lab provided the NS2B hydrophilic domain and NS3 protease domain in a noncovalent complex used for the unlinked assay. Control compound aprotinin is obtained from Thermo Scientific (#78432; Waltham, Massachusetts). Rhodamine110 substrate ([N-Cbz]-Nle-Lys-Arg-Arg-Rhod110-Arg-Arg-Lys-Nle-[N-Cbz]) was purchased from either Genscript or Bachem.
# 1536-well Protease (Rhodamine110 Substrate) Assay:
# Briefly, 3 microL of enzyme (25 nM final concentration), in assay buffer (10 mM Tris-HCl pH 8.0 with 0.01% Tween 20) were dispensed into a 1,536-well solid-bottom black plate (Greiner Bio One, Monroe, NC). Twenty-three nL of compounds (final concentration range 7.28 nM to 114 microM) or control Aprotinin (final concentration range 3.47 nM to 114 microM) were transferred via Wako Pin-tool (Wako Automation, Richmond, VA). Samples were incubated (room temperature, protected from light) for 15 minutes followed by a 1 microL Rhodamine110 substrate addition (1.5 microM final concentration). Plates were then immediately read on a ViewLux High-throughput CCD imager (PerkinElmer, Waltham, MA) equipped with FITC fluorescence optics (480(20) nm excitation, 540(25) nm emission), then incubated (room temperature, protected from light) for 15 minutes (~15% conversion). The change in fluorescence intensity over the 15-minute reaction period was normalized against no-inhibitor and no-enzyme controls and the resulting percent inhibition data were fitted to a 4-parameter Hill equation. Aprotinin was used as intraplate control.
# [6] = system: Zika virus NS2B-NS3 protease (linked construct); test: Primary screen NINDS Rhodamine qHTS for Zika virus inhibitors (AID 1347160); also: nearly all actives have a fitted effect of over 55% in size
# Method in brief: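 Purified NS2B-NS3 protease with the NS2B hydrophilic domain joined by a flexible linker (25 nM) in 10 mM Tris-HCl pH 8.0, 0.01% Tween 20, preincubated 15 min at RT with compound; Rhodamine110 peptide substrate 1.5 µM; fluorescence change over 15 min; 4-parameter Hill fit.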
# [7] = system: Zika virus NS2B-NS3 protease (unlinked complex); test: Confirmatory screen GU AMC qHTS for Zika virus inhibitors (AID 1347153); also: nearly all actives have a fitted effect of over 70% in size
# Method in brief: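 Unlinked NS2B-NS3 complex (25 nM) in 10 mM Tris-HCl pH 8.0, 0.01% Tween 20 preincubated 15 min with compound, then 10 microM Bz-Nle-KRR-AMC (Km 18.3 µM). Fluorescence change over 15 min, normalized, Hill-fitted.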
# [8] = Confirmatory screen GU Rhodamine qHTS for Zika virus inhibitors qHTS (AID 1347157); conditions: purified enzyme assay, Rhodamine110 substrate fluorescence, 15 min
# Method in brief: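 Enzyme 25 nM in Tris-HCl pH 8.0 + 0.01% Tween 20; compounds up to 114 microM, 15 min RT dark; + Rhod110 substrate 1.5 microM; read t0 and 15 min; delta fluorescence → % inhibition → 4-parameter Hill fit.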
# Furin (Homo sapiens), sequence (P09958 whole entry, looked up): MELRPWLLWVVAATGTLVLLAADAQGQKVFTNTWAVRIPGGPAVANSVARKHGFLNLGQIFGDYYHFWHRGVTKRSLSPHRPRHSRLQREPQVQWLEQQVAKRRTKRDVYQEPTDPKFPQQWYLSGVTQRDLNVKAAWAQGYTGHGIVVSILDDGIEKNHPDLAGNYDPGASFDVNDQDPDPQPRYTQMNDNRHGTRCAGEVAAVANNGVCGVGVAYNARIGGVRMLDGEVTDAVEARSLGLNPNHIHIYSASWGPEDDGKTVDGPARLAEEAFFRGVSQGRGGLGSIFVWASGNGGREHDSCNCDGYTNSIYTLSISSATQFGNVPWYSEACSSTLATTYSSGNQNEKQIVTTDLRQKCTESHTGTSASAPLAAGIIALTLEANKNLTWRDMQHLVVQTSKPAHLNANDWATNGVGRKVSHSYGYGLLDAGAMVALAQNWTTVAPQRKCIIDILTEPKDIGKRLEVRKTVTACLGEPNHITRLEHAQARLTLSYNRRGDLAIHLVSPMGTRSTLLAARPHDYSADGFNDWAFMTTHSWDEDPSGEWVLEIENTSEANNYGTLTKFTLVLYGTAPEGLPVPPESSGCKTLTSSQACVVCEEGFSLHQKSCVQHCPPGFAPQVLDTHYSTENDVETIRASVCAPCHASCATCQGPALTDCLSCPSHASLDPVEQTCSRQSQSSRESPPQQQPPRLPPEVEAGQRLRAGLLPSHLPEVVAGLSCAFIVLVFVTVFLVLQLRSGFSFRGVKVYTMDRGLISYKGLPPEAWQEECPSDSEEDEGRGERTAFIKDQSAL
compound,measurement,setting,value
CC(=O)[C@H]1CC[C@H]2[C@@H]3CC[C@H]4C[C@H](O)CC[C@]4(C)[C@H]3C(=O)C[C@]12C,Potency,[1],inactive
same,Potency,[2],inactive
NCC1(CC(=O)O)CCCCC1,Potency,[1],inactive
same,Potency,[2],inactive
CCN(C(C)=O)c1cccc(-c2ccnc3c(C#N)cnn23)c1,Potency,Furin (Homo sapiens),24.1 µM (active)
same,Potency,[3],27.1 µM (active)
same,Potency,[2],31.6 µM (active)
same,Potency,[4],inactive
O=c1[nH]c2ccccc2n1C1CCN(CCCC(c2ccc(F)cc2)c2ccc(F)cc2)CC1,Potency,[1],inactive
same,Potency,[2],inactive
same,Potency,[5],inactive
same,Potency,[6],inactive
Cc1cccc(C)c1NC(=O)CN1CCCC1=O,Potency,[1],inactive
same,Potency,[2],inactive
c1ccc(C2CC2)c(OCC2=NCCN2)c1,Potency,[1],inactive
same,Potency,[2],inactive
CC(O)(CS(=O)(=O)c1ccc(F)cc1)C(=O)Nc1ccc(C#N)c(C(F)(F)F)c1 (stereo not given),Potency,[1],inactive
same,Potency,[2],inactive
same,Potency,[5],inactive
same,Potency,[6],inactive
CC(=O)[C@H]1CC[C@H]2[C@@H]3CC[C@H]4C[C@](C)(O)CC[C@]4(C)[C@H]3CC[C@]12C,Potency,[1],inactive
same,Potency,[2],inactive
Cc1ncc(CNC(=O)N(CCCl)N=O)c(N)n1,Potency,[1],inactive
same,Potency,[2],inactive
CNCC(O)c1ccc(O)cc1 (stereo not given),Potency,[1],inactive
same,Potency,[2],inactive
O=c1[nH]c2ccccc2n1CCCN1CCC(n2c(=O)[nH]c3cc(Cl)ccc32)CC1,Potency,[1],inactive
same,Potency,[2],inactive
CC[C@@H](CO)NC(=O)[C@@H]1C=C2c3cccc4[nH]cc(c34)C[C@H]2N(C)C1,Potency,[1],23.8 µM (active)
Nc1ccncc1,Potency,[1],inactive
same,Potency,[2],inactive
Cc1ccc(-c2nc3ccc(C)cn3c2CC(=O)N(C)C)cc1,Potency,Furin (Homo sapiens),8.55 µM (active)
same,Potency,[3],27.1 µM (active)
same,Potency,[2],31.6 µM (active)
same,Potency,[4],inactive
C[C@H]1O[C@@H](O[C@H]2[C@@H](O)C[C@H](O[C@H]3[C@@H](O)C[C@H](O[C@H]4CC[C@@]5(C)[C@H](CC[C@@H]6[C@@H]5CC[C@]5(C)[C@@H](C7=CC(=O)OC7)CC[C@]65O)C4)O[C@@H]3C)O[C@@H]2C)C[C@H](O)[C@@H]1O,Potency,Furin (Homo sapiens),inactive
same,Potency,[1],inactive
same,Potency,[2],inactive
same,Potency,[5],inactive
same,Potency,[6],inactive
NCC(CC(=O)O)c1ccc(Cl)cc1 (stereo not given),Potency,[1],inactive
same,"activity change, negative = inhibition",[2],-12.9% [at 0.59 µM]
CCC1(C2=NCCN2)Cc2ccccc2O1 (stereo not given),Potency,[1],inactive
same,Potency,[2],inactive
c1ccc2c(c1)OCC(C1=NCCN1)O2 (stereo not given),Potency,[1],inactive
same,Potency,[2],inactive
NN=C(N)N,Potency,[1],inactive
same,Potency,[2],inactive
Cc1ccc(S(=O)(=O)N[C@@H](CCCCN)C(=O)CCl)cc1,Potency,[1],inactive
same,Potency,[2],inactive
CN1C[C@H](CNC(=O)OCc2ccccc2)C[C@@H]2c3cccc4c3c(cn4C)C[C@H]21,Potency,[1],23.8 µM (active)
same,Potency,[3],inactive
same,Potency,[7],inactive
same,Potency,[2],inactive
same,Potency,[4],inactive
COc1ccc(C(CN(C)C)C2(O)CCCCC2)cc1 (stereo not given),Potency,[1],inactive
same,Potency,[2],inactive
N[C@@H](Cc1ccc(Oc2cc(I)c(O)c(I)c2)c(I)c1)C(=O)O,Potency,Furin (Homo sapiens),30.4 µM (active)
same,Potency,[8],6.31 µM (active)
same,Potency,[4],11.2 µM (active) and 4.94 µM (active)
O=c1oc2ccccc2c(O)c1C(CC(O)c1ccc(-c2ccc(Br)cc2)cc1)c1ccccc1 (stereo not given),Potency,Furin (Homo sapiens),26.4 µM (active)
same,Potency,[2],14.1 µM (active)
same,Potency,[8],7.94 µM (active)
same,Potency,[4],3.16 µM (active)
O=C1NCN(c2ccccc2)C12CCN(CC1COc3ccccc3O1)CC2 (stereo not given),Potency,[1],inactive
same,Potency,[2],inactive
COc1ccccc1N1CCNCC1,Potency,[1],inactive
same,Potency,[2],inactive
CC(CCc1ccccc1)NC(C)C(O)c1ccc(O)cc1 (stereo not given),Potency,[1],inactive
same,Potency,[2],inactive
